Compound activity (PubChem BioAssay)
An excerpt weighted towards active compounds, which were near 13% of everything screened.
CHX counter = Cycloheximide Counterscreen for Small Molecule Inhibitors of Shiga Toxin; max response, %; 300,000 tested, 12% active; AID 2314, 2010; cell reporter, cycloheximide protein synthesis inhibition counterscreen; in the data active means max response mostly above about 13%, no sharp cut-off; inactive means mostly below about 14%; further: read at 38.3 µM for the half of the compounds with a filed dose; 0% is about no effect
MARV entry inh = qHTS for inhibitors of binding or entry into cells for Marburg Virus | Marburg virus pseudotyped entry inhibition, cell reporter | Potency, µM (series often up to 37.8 µM), for inactives: top-dose activity change, negative = inhibition, actives largely listed as inhibitors | 300,000 tested, 1.8% active; calls by dose curve; tested in HEK293 cells; further: potency means the concentration at half of the fitted maximal effect; on the % scale 0 is the no-effect control and ±100 the full control effect
Shiga inhibitor = A qHTS for Small Molecule Inhibitors of Shiga Toxin | Vero cells, Shiga toxin protein synthesis inhibition reporter | inhibition, % at 38.7 µM | 290,000 tested, 9.2% active | AID 2315, 2010; in the data active means inhibition mostly above about 28%, no sharp cut-off; inactive means mostly below about 43%; further: 0% is about no effect
FMDV antiviral = High Throughput Screening for Foot and Mouth Disease Virus Antivirals | FMDV antiviral cell-based qHTS | Potency, µM (top dose mostly 57.9 µM), for inactives: at the top dose activity change, negative = inhibition, actives largely listed as inhibitors | 410,000 tested, 1.2% active | AID 1159524, 2015; calls by dose curve; tested in HEK293T cells; further: read-out not given here; potency means the concentration at half of the fitted maximal effect; on the % scale 0 is the no-effect control and ±100 the full control effect; nearly all actives have a fitted effect of over 45% in size
Lassa entry inh = qHTS for Inhibitors of binding or entry into cells for Lassa Virus; Lassa virus pseudotype entry inhibition, cell reporter; Potency, µM (titrated, usually from 37.9 µM), without a hit: at the top dose activity change, negative = inhibition, most hits filed as inhibitors; 300,000 tested, 1.2% active; AID 540256, 2011; calls by dose curve; tested in HEK293 cells; further: potency means the concentration at half of the fitted maximal effect; on the % scale 0 is the no-effect control and ±100 the full control effect; nearly all actives have a fitted effect of over 50% in size
HCV inhibitor = qHTS Assay for Inhibitors of Hepatitis C Virus (HCV); Huh7.5.1 HCVcc-Cre infection, luciferase reporter, 44 h; Potency, µM (titrated, usually from 41.8 µM), for inactives: at the highest dose activity change, negative = inhibition, usual class: inhibitors; 340,000 tested, 3.4% active; AID 651820, 2012; active means well fitted inhibition curve with a large enough effect; inconclusive means small, poorly fitted or top-dose-only effect, or another doubt; inactive means no such curve, though single readings can be large or run the other way; further: potency means the concentration at half of the fitted maximal effect; on the % scale 0 is the no-effect control and ±100 the full control effect
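Infectious HCVcc-Cre (~0.5 moi) was added to cells just after compound, with cells seeded 4 h earlier at 1,000 per well. Luciferase activity after 44 h culture reported infection; substrate was incubated 15 min at room temperature before reading.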
Starred values were filed as active, the others as inactive; [ ] = another dose, or the depositor's remark.

How did COc1ccccc1N1CCN(S(=O)(=O)c2cc(-c3cc(C)no3)ccc2C)CC1 do in these assays?
FMDV antiviral: -26%; Lassa entry inh: -18%[46.1 µM]

How did Cn1c(C(=O)Nc2ccccc2)cc2sccc21 do in these assays?
CHX counter: 26*; MARV entry inh: 19%; Shiga inhibitor: 50; FMDV antiviral: 11%; Lassa entry inh: inconclusive; HCV inhibitor: -28%

Results for COc1ccc(N2C(=O)CC(Sc3ncn[nH]3)C2=O)c(OC)c1 (stereo unspecified) ?
CHX counter: 8; MARV entry inh: 20%; Shiga inhibitor: -12; FMDV antiviral: 5%; Lassa entry inh: 2%; HCV inhibitor: 16µM*

How did C[C@@H]1CCC(=O)N(C[C@@H](C)CSc2ccc(Br)cc2)CC1 do in these assays?
FMDV antiviral: inconclusive; HCV inhibitor: -18%

What do the screens show for `CCCN1CCc2cc(O)cc3c2C1Cc1ccc(O)c(O)c1-3` (stereo unspecified)?
MARV entry inh: 35µM*; FMDV antiviral: -5%

What do the screens show for `CCN(CC(=O)Nc1c(F)cccc1F)C(=O)CCCN1C(=O)c2ccccc2C1=O`?
FMDV antiviral: -17%

How did O=C(COc1ccccc1C(=O)c1cnn(-c2ccccc2)c1)Nc1ccccc1 do in these assays?
CHX counter: 21*; MARV entry inh: inconclusive; Shiga inhibitor: 78; FMDV antiviral: 0%; Lassa entry inh: -26%; HCV inhibitor: inconclusive

How did NC(=O)C1CCN(C(=O)CNC(=O)c2ccc(Br)o2)CC1 do in these assays?
MARV entry inh: -7%; FMDV antiviral: -13%; Lassa entry inh: 19%; HCV inhibitor: 40%

What do the screens show for `O=C(N/N=C\c1ccccc1OCc1ccccc1)c1ccco1`?
CHX counter: 32*; MARV entry inh: -13%; Shiga inhibitor: 40*; FMDV antiviral: -9%; Lassa entry inh: -15%; HCV inhibitor: 3%

Results for COc1ccc(-c2cc(C(=O)NC3CCCCC3)no2)cc1OC ?
CHX counter: -3; MARV entry inh: 7%[46.1 µM]; Shiga inhibitor: 4; FMDV antiviral: 11%; Lassa entry inh: 0%[46.1 µM]; HCV inhibitor: -7%

What do the screens show for `COc1cccc(NS(=O)(=O)c2ccc3c(c2)CCCN3C(C)=O)c1`?
CHX counter: -3; MARV entry inh: -14%; Shiga inhibitor: 3; Lassa entry inh: -16%; HCV inhibitor: -11%

Results for COc1cc(/C=N/NC(=O)c2ccc3ccccc3c2)ccc1Oc1ccc([N+](=O)[O-])cn1 ?
CHX counter: -2; MARV entry inh: -11%[46.1 µM]; Shiga inhibitor: 5; FMDV antiviral: inconclusive; Lassa entry inh: -27%; HCV inhibitor: 3.5µM*

What do the screens show for `CCC(=O)Nc1ccc(NC(=O)c2cc3ccccc3o2)cc1`?
CHX counter: 70*; MARV entry inh: 8%; Shiga inhibitor: 83*; FMDV antiviral: -28%; Lassa entry inh: -1%; HCV inhibitor: -28%

What do the screens show for `CCc1ccc(NC(=O)Cn2cnc3nc4c(cc3c2=O)CCCC4)cc1`?
FMDV antiviral: -5%; Lassa entry inh: inconclusive

Results for COc1ccc(NC2CCCN(C(=O)CN3CCOC3=O)C2)cc1 (stereo unspecified) ?
CHX counter: 38*; Shiga inhibitor: 62*; FMDV antiviral: 5%; HCV inhibitor: 18%

What do the screens show for `O=C(COC(=O)c1ccc(F)cc1F)NCCNC(=O)COC(=O)c1ccc(F)cc1F`?
CHX counter: 1; MARV entry inh: 6%[46.1 µM]; Shiga inhibitor: -29; FMDV antiviral: -7%; Lassa entry inh: 16%[46.1 µM]; HCV inhibitor: 7%

How did CC(=O)Nc1ccc2c(COC(=O)CC3Sc4ccccc4NC3=O)cc(=O)oc2c1 (stereo unspecified) do in these assays?
CHX counter: 18; MARV entry inh: -2%[46.1 µM]; Shiga inhibitor: 32; FMDV antiviral: 30%; Lassa entry inh: -14%[46.1 µM]; HCV inhibitor: 14%

Results for CN(C)/C=N/c1nc(Sc2ccc(C(F)(F)F)cc2[N+](=O)[O-])n[nH]1 ?
CHX counter: -1; MARV entry inh: -3%; Shiga inhibitor: -11; FMDV antiviral: -18%; Lassa entry inh: -5%; HCV inhibitor: 17%

Results for CC(C)CN(C(=O)COC(=O)C12CC3CC(CC(C3)C1)C2)c1c(N)n(Cc2ccccc2)c(=O)[nH]c1=O ?
MARV entry inh: -1%[46.1 µM]; FMDV antiviral: -18%; Lassa entry inh: 4%; HCV inhibitor: 16µM*

What do the screens show for `CN(C)c1ccc(/C=N/NC(=O)c2nonc2N)cc1[N+](=O)[O-]`?
CHX counter: 41*; MARV entry inh: -3%[46.1 µM]; Shiga inhibitor: 133*; FMDV antiviral: 37%; Lassa entry inh: 3%; HCV inhibitor: -2%

How did Cc1ncoc1C(=O)NC1CC(C)(C)Cc2c1cnn2-c1ccc(F)cc1 (stereo unspecified) do in these assays?
CHX counter: 3; Shiga inhibitor: 10; FMDV antiviral: -21%; HCV inhibitor: 3%

What do the screens show for `COc1cccc(NC(=O)COC(=O)C2C3CC4OC(=O)C2C4C3)c1` (stereo unspecified)?
CHX counter: 21*; MARV entry inh: -4%[46.1 µM]; Shiga inhibitor: 29; FMDV antiviral: 35%; Lassa entry inh: 10%; HCV inhibitor: -13%

Results for CC(=O)n1cc(Nc2ccc([N+](=O)[O-])cc2)c2ccccc21 ?
CHX counter: 15; MARV entry inh: -24%; Shiga inhibitor: 79; FMDV antiviral: -28%; Lassa entry inh: 7%; HCV inhibitor: -20%

Results for CCCCn1nc(C(=O)O)ccc1=O ?
CHX counter: -2; MARV entry inh: 12%; Shiga inhibitor: -5; FMDV antiviral: -5%; Lassa entry inh: 1%; HCV inhibitor: 10%

How did COc1ccc(-c2sc3ccccc3c2/C=C/c2ccncc2)cc1 do in these assays?
FMDV antiviral: -25%; HCV inhibitor: 7.1µM*

What do the screens show for `Cc1nn(Cc2ccc(Cl)cc2Cl)c(C)c1NC(=O)Cn1nc([N+](=O)[O-])c(Cl)c1C`?
CHX counter: -1; MARV entry inh: inconclusive; Shiga inhibitor: -11; FMDV antiviral: inconclusive; Lassa entry inh: -1%; HCV inhibitor: inconclusive

How did CCOC(=O)c1ccc(NC(=O)c2noc3c2CCCC3)cc1 do in these assays?
FMDV antiviral: 10%; Lassa entry inh: 19%[46.1 µM]

Results for CC(=O)Nc1ccc(S(=O)(=O)Nc2nc3c(s2)CCCC3)cc1 ?
CHX counter: 18*; MARV entry inh: -1%; Shiga inhibitor: 58*; FMDV antiviral: 116%; Lassa entry inh: 0%; HCV inhibitor: -10%

How did O=C(Oc1ccccc1C(=O)Nc1ccccc1)c1ccc(Br)c([N+](=O)[O-])c1 do in these assays?
CHX counter: 50*; MARV entry inh: inconclusive; Shiga inhibitor: 26*; FMDV antiviral: -6%; Lassa entry inh: 0%; HCV inhibitor: 8%

How did CC(=O)Nc1ccc(Oc2ccc([N+](=O)[O-])cc2Cl)cc1 do in these assays?
CHX counter: 2; MARV entry inh: inconclusive; Shiga inhibitor: -3; FMDV antiviral: inconclusive; Lassa entry inh: -5%; HCV inhibitor: -3%
